# Laboratory results published in PubChem BioAssay (EPA / NIEHS).
# Inconclusive results are not listed. Calls of active or inactive are those of the source. Rule for the calls, unless noted: active = hit-call score of the fitted dose curve at least 0.9, where 1 is the maximum; inactive = score below 0.9.
# Legend:
# [1] = read-out: E-selectin (Homo sapiens) (UniProt P16581); test: BSK_3C_Eselectin: BioMAP Diversity Plus: 3C Assay for Eselectin Biomarker Activity (AID 2283015); settings: primary human endothelial cells (HUVEC); actives raise or lower the signal;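 for outcome: cell surface E-selectin protein quantified by ELISA 24 h after dosing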
# Summary of the method: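 HUVEC, 3C stimulation; compound exposure 24 h; E-selectin by ELISA; gain- or loss-of-signal fitted bidirectionally vs DMSO baseline.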
# [2] = read-out: Interleukin-1 alpha (IL1a), IL1A (gene 3552); test: BSK_BE3C_IL1a: BioMAP Diversity Plus: BE3C Assay for Interleukin-1 alpha (IL1a) Biomarker Activity (AID 2283016); settings: primary human bronchial epithelial cells; actives raise or lower the signal
# Summary of the method: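 IL-1a measured by ELISA after 24 h treatment of human primary bronchial epithelial cells, with gain or loss of signal fitted versus DMSO. Parallel cultures stained with SRB gauge overt cytotoxicity.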
# [3] = read-out: Monocyte Chemoattractant Protein-1 (MCP1), CCL2 (gene 6347); test: BSK_3C_MCP1: BioMAP Diversity Plus: 3C Assay for Monocyte Chemoattractant Protein-1 (MCP1) Biomarker Activity (AID 2283017); settings: primary human endothelial cells (HUVEC); actives raise or lower the signal
# Summary of the method: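 HUVEC, 3C system; 24 h chemical exposure; MCP-1 by ELISA; bidirectional curve fit vs DMSO baseline.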
# [4] = read-out: Monocyte Chemoattractant Protein-1 (MCP1), CCL2 (gene 6347); test: BSK_4H_MCP1: BioMAP Diversity Plus: 4H Assay for Monocyte Chemoattractant Protein-1 (MCP1) Biomarker Activity (AID 2283018); settings: primary human endothelial cells (HUVEC); actives raise or lower the signal
# Summary of the method: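 ELISA of MCP-1 (CCL2) 24 h after chemical dosing of HUVEC in the BioMAP 4H system. Gain or loss versus DMSO fitted; parallel SRB staining (560 nm) tracked overt cytotoxicity.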
# [5] = read-out: Human Leukocyte Antigen - DR isotype (HLADR), HLA-DRA (gene 3122); test: BSK_3C_HLADR: BioMAP Diversity Plus: 3C Assay for Human Leukocyte Antigen - DR isotype (HLADR) Biomarker Activity (AID 2283019); settings: primary human endothelial cells (HUVEC); actives raise or lower the signal;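 for outcome: ELISA of cell-surface HLA-DR on HUVEC 24 h after dosing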
# Summary of the method: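 HUVEC, 3C stimulation, 24 h post-dose; HLA-DR by ELISA; bidirectional curve fit vs DMSO baseline; gain or loss of signal scored.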
# [6] = read-out: Interleukin-8 (IL8), CXCL8 (gene 3576); test: BSK_3C_IL8: BioMAP Diversity Plus: 3C Assay for Interleukin-8 (IL8) Biomarker Activity (AID 2283020); settings: primary human endothelial cells (HUVEC); actives raise or lower the signal
# Summary of the method: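 IL-8 was measured by ELISA in HUVEC cultures 24 h after chemical dosing, with gain or loss of signal fitted relative to DMSO. Parallel SRB total-protein staining tracked overt cytotoxicity.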
# [7] = read-out: Monokine induced gamma interferon (MIG), CXCL9 (gene 4283); test: BSK_3C_MIG: BioMAP Diversity Plus: 3C Assay for Monokine induced gamma interferon (MIG) Biomarker Activity (AID 2283021); settings: primary human endothelial cells (HUVEC); actives raise or lower the signal
# Summary of the method: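 ELISA measurement of MIG in human umbilical vein endothelial cells 24 h after treatment. Cytotoxicity tracked by SRB staining in parallel cultures; gain or loss of signal fitted relative to DMSO.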
# [8] = BSK_3C_SRB: Viability Assessment in the BioMAP Diversity Plus: 3C Assay (AID 2283023); settings: primary human endothelial cells (HUVEC);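 note: cells read 24 h after compound dosing; fitted both ways against DMSO so a hit may be signal rise or drop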
# Summary of the method: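 HUVEC, 24 h post-dose; 10% TCA fix, 0.1% SRB stain, A560 nm. Bidirectional curve fit vs DMSO negative control.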
# [9] = read-out: Matrix Metallopeptidase 1 (MMP1), MMP1 (gene 4312); test: BSK_BE3C_MMP1: BioMAP Diversity Plus: BE3C Assay for Matrix Metallopeptidase 1 (MMP1) Biomarker Activity (AID 2283024); settings: primary human bronchial epithelial cells; actives raise or lower the signal
# Summary of the method: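 ELISA measurement of MMP-1 after 24 h compound exposure of primary human bronchial epithelial cells. Changes in either direction fitted relative to DMSO; parallel SRB staining checked overt cytotoxicity.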
# [10] = BSK_3C_Vis: BioMAP Diversity Plus: 3C Assay for Morphology Visualization (AID 2283025); settings: primary human endothelial cells (HUVEC);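 note: fitted both ways so gain or loss versus DMSO counts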
# Summary of the method: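 Light-microscopy visualization of HUVEC cultures at 24 h post-treatment, with DMSO as baseline for bidirectional fitting.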
# [11] = read-out: Pselectin, SELP (gene 6403); test: BSK_4H_Pselectin: BioMAP Diversity Plus: 4H Assay for Pselectin Biomarker Activity (AID 2283026); settings: primary human endothelial cells (HUVEC); actives raise or lower the signal
# Summary of the method: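 ELISA of surface P-selectin on HUVEC, 24 h after dosing, with parallel SRB staining (0.1% after 10% TCA fixation, 560 nm) for overt cytotoxicity. Activity fitted in both directions relative to DMSO.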
# [12] = BSK_4H_SRB: Viability Assessment in the BioMAP Diversity Plus: 4H Assay (AID 2283027); settings: primary human endothelial cells (HUVEC);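 note: cells exposed to compound for 24 h before staining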
# Summary of the method: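 HUVEC, 24 h post-dose; 10% TCA fix, 0.1% SRB stain, A560 nm. Total protein = overt cytotoxicity, parallel to biomarker read. Bidirectional fit vs DMSO baseline.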
# [13] = BSK_BE3C_SRB: Viability Assessment in the BioMAP Diversity Plus: BE3C Assay (AID 2283028); settings: primary human bronchial epithelial cells
# Summary of the method: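 Primary human bronchial epithelium; chemical dosing, 24 h; 10% TCA fix, 0.1% SRB stain, A560; bidirectional fit vs DMSO baseline.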
# [14] = read-out: Thrombomodulin, THBD (gene 7056); test: BSK_3C_Thrombomodulin: BioMAP Diversity Plus: 3C Assay for Thrombomodulin Biomarker Activity (AID 2283029); settings: primary human endothelial cells (HUVEC); actives raise or lower the signal
# Summary of the method: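 ELISA measurement of thrombomodulin on HUVEC surface 24 h after chemical dosing; activity fitted in both directions relative to DMSO vehicle.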
# [15] = read-out: Urokinase-type plasminogen activator receptor (uPAR), PLAUR (gene 5329); test: BSK_4H_uPAR: BioMAP Diversity Plus: 4H Assay for Urokinase-type plasminogen activator receptor (uPAR) Biomarker Activity (AID 2283030); settings: primary human endothelial cells (HUVEC); actives raise or lower the signal
# Summary of the method: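 HUVEC, 24 h post-dose; uPAR by ELISA; bidirectional fit vs DMSO baseline.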
# [16] = read-out: Vascular endothelial growth factor receptor 2 (Homo sapiens) (UniProt P35968); test: BSK_4H_VEGFRII: BioMAP Diversity Plus: 4H Assay for Vascular endothelial growth factor receptor 2 (VEGFR2) Biomarker Activity (AID 2283031); settings: primary human endothelial cells (HUVEC); actives raise or lower the signal
# Summary of the method: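 HUVEC (human primary), 4H system; 24 h post-dose; VEGFRII by ELISA; bidirectional curve fit vs DMSO baseline; gain or loss of signal scored.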
# [17] = target: human Vitamin D Receptor (VDR), VDR (gene 7421) (UniProt P11473); test: ATG_VDR_TRANS: Attagene TRANS-FACTORIAL HepG2 Assay for human Vitamin D Receptor (VDR) (AID 2283022; active = hit-call score of the fitted dose curve at least 0.9, where 1 is the maximum)
# Sequence of human Vitamin D Receptor (VDR), VDR (gene 7421) (P11473 whole entry, looked up, the tested form may be a part): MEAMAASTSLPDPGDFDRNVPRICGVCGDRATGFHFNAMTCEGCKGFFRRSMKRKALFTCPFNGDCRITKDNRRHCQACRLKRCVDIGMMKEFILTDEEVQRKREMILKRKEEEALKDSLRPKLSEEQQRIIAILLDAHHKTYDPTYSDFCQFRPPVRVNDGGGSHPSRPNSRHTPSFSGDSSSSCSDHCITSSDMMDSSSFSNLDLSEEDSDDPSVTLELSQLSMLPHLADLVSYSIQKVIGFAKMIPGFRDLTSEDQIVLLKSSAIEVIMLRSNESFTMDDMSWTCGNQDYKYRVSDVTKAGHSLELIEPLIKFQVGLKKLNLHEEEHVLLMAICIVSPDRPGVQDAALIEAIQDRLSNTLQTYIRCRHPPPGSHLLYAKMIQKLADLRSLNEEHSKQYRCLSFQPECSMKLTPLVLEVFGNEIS
# Summary of the method: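 RT-PCR/capillary electrophoresis read-out of reporter mRNA induction in transiently transfected HepG2; 24 h dosing; chimeric NR-Gal4 (TRANS format); gain-of-signal fit against DMSO baseline.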
# [18] = target: human Thyroid Receptor alpha (THRa1), THRA (gene 7067) (UniProt P10827); test: ATG_THRa1_TRANS: Attagene TRANS-FACTORIAL HepG2 Assay for human Thyroid Receptor alpha (THRa1) (AID 2283014; active = hit-call score of the fitted dose curve at least 0.9, where 1 is the maximum)
# Sequence of human Thyroid Receptor alpha (THRa1), THRA (gene 7067) (P10827 whole entry, looked up, the tested form may be a part): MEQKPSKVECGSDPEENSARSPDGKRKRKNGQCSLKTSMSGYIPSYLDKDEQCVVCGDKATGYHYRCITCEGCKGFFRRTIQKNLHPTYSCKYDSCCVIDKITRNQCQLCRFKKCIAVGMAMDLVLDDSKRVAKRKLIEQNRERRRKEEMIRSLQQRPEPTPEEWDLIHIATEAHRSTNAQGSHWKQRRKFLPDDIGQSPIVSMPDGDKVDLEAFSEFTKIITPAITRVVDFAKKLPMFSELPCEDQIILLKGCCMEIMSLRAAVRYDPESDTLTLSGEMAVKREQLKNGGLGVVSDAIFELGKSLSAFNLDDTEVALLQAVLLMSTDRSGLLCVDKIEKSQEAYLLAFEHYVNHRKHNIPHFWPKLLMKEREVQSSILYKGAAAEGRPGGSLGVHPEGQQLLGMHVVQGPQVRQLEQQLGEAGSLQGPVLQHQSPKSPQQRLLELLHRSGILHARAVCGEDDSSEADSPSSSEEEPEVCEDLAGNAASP
# Summary of the method: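 Transient HepG2 transfection, NR-Gal4 chimera driving GAL4-UAS reporters; 24 h compound exposure; total RNA, oligo(dT) RT, PCR, fluorescent primer extension, capillary electrophoresis. Upward direction vs DMSO control.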
# Sequence of E-selectin (Homo sapiens) (P16581 whole entry, looked up): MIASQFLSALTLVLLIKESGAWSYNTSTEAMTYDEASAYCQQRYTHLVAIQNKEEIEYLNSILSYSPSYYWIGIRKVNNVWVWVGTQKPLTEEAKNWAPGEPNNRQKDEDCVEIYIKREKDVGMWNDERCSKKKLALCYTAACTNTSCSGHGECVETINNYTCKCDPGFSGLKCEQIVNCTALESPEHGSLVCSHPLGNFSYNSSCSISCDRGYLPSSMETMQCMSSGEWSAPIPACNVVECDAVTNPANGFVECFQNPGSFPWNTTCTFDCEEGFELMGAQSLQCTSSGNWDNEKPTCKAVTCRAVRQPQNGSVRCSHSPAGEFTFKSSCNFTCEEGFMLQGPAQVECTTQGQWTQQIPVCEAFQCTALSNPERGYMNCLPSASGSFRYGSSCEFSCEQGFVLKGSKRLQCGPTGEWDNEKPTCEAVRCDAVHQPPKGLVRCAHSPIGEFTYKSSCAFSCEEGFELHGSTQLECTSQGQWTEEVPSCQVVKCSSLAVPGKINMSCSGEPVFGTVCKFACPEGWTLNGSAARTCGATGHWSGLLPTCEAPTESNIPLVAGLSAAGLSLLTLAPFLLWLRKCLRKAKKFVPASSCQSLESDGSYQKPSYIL
structure (smiles),measurement,setting,value
CO[C@@H]1COCC[C@@H]1N[C@@H]1CC[C@@](C(=O)N2CCc3ncc(C(F)(F)F)cc3C2)(C(C)C)C1,outcome,[1],inactive
same,outcome,[2],inactive
same,outcome,[3],inactive
same,outcome,[4],inactive
same,outcome,[5],inactive
same,outcome,[6],inactive
same,outcome,[7],inactive
same,outcome,[8],inactive
same,outcome,[9],inactive
same,outcome,[10],inactive
same,outcome,[11],inactive
same,outcome,[12],inactive
same,outcome,[13],inactive
same,outcome,[14],inactive
same,outcome,[15],inactive
same,outcome,[16],inactive
COC(=O)CCC(=O)OC,outcome,[1],inactive
same,outcome,[2],inactive
same,outcome,[3],inactive
same,outcome,[4],inactive
same,outcome,[5],inactive
same,outcome,[6],inactive
same,outcome,[8],inactive
same,outcome,[9],inactive
same,outcome,[10],inactive
same,outcome,[11],inactive
same,outcome,[12],inactive
same,outcome,[13],inactive
same,outcome,[14],inactive
same,outcome,[15],inactive
same,outcome,[16],inactive
CC(=O)S[C@H](C(=O)N[C@H]1Cc2ccccc2[C@H]2CCC[C@@H](C(=O)O)N2C1=O)C(C)C,outcome,[1],inactive
same,outcome,[2],inactive
same,outcome,[3],inactive
same,outcome,[4],inactive
same,outcome,[5],inactive
same,outcome,[6],inactive
same,outcome,[7],inactive
same,outcome,[8],inactive
same,outcome,[9],inactive
same,outcome,[10],inactive
same,outcome,[11],inactive
same,outcome,[12],inactive
same,outcome,[13],inactive
same,outcome,[14],inactive
same,outcome,[15],inactive
same,outcome,[16],inactive
Cc1cn([C@H]2C=C[C@@H](CO)O2)c(=O)[nH]c1=O,outcome,[1],inactive
same,outcome,[2],inactive
same,outcome,[3],inactive
same,outcome,[4],inactive
same,outcome,[5],inactive
same,outcome,[6],inactive
same,outcome,[7],inactive
same,outcome,[17],inactive
same,outcome,[8],inactive
same,outcome,[9],inactive
same,outcome,[10],inactive
same,outcome,[11],inactive
same,outcome,[12],inactive
same,outcome,[13],inactive
same,outcome,[14],inactive
same,outcome,[15],inactive
same,outcome,[16],inactive
O=C(O)c1[nH]n(-c2ccc(S(=O)(=O)O)cc2)c(=O)c1N=Nc1ccc(S(=O)(=O)O)cc1,outcome,[1],inactive
same,outcome,[2],inactive
same,outcome,[3],inactive
same,outcome,[4],inactive
same,outcome,[5],inactive
same,outcome,[6],inactive
same,outcome,[17],inactive
same,outcome,[8],inactive
same,outcome,[9],inactive
same,outcome,[10],inactive
same,outcome,[11],inactive
same,outcome,[12],inactive
same,outcome,[13],inactive
same,outcome,[14],inactive
same,outcome,[15],inactive
same,outcome,[16],inactive
O=C(Oc1ccccc1)c1cccc(C(=O)Oc2ccccc2)c1,outcome,[18],inactive
same,outcome,[1],inactive
same,outcome,[2],inactive
same,outcome,[3],inactive
same,outcome,[4],inactive
same,outcome,[5],inactive
same,outcome,[6],inactive
same,outcome,[7],inactive
same,outcome,[8],inactive
same,outcome,[9],inactive
same,outcome,[10],inactive
same,outcome,[11],inactive
same,outcome,[12],inactive
same,outcome,[13],inactive
same,outcome,[14],inactive
same,outcome,[15],inactive
same,outcome,[16],inactive
Oc1ccc(O)cc1,AC50,[1],13.8 µM (active)
same,outcome,[2],inactive
same,outcome,[3],inactive
same,outcome,[4],inactive
same,AC50,[5],23.5 µM (active)
same,outcome,[6],inactive
same,outcome,[17],inactive
same,outcome,[8],inactive
same,AC50,[9],2.96 µM (active)
same,outcome,[10],inactive
same,AC50,[11],20 µM (active)
same,outcome,[12],inactive
same,outcome,[13],inactive
same,outcome,[14],inactive
same,outcome,[16],inactive
CC(C)c1cccc(C(C)C)c1NC(=O)NS(=O)(=O)c1cc(C(C)(C)O)co1,outcome,[1],inactive
same,outcome,[2],inactive
same,outcome,[3],inactive
same,outcome,[4],inactive
same,outcome,[5],inactive
same,outcome,[6],inactive
same,outcome,[17],inactive
same,outcome,[8],inactive
same,outcome,[9],inactive
same,outcome,[10],inactive
same,outcome,[11],inactive
same,outcome,[12],inactive
same,outcome,[13],inactive
same,outcome,[14],inactive
same,outcome,[16],inactive
